From PubChem BioAssay (EPA / NIEHS) come the findings set out here.

“And” between values parts separate entries of the source, which are not always exact repeats. Identical values can stand only once. Records with an inconclusive call do not appear. The source made the active and inactive calls. The calls were made as follows: active = hit-call score of the fitted dose curve at least 0.9, where 1 is the maximum; inconclusive = response in the unintended direction; inactive = score below 0.9.

Cellular tumor antigen p53 (Homo sapiens), sequence (P04637 whole entry, looked up): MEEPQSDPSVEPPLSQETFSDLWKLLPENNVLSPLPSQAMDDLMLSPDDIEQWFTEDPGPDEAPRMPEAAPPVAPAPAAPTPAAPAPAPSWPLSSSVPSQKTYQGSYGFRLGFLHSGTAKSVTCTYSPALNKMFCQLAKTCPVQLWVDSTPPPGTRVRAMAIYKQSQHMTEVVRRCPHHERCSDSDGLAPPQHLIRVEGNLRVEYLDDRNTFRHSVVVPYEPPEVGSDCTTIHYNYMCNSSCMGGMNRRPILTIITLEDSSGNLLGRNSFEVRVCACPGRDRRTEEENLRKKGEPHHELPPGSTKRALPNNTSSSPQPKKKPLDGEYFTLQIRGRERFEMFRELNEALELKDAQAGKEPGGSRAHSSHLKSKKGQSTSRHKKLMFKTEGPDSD

Tested on in the first assay: not listed separately
Kind of assay: ATG_XTT_Cytotoxicity: Cytotoxicity Assessment in the Attagene TRANS-FACTORIAL HepG2 Assay (AID 2283584).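 As to AC50: cells exposed to compound for 24 h before reading; active means loss of viability signal versus DMSO baseline.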 The method in brief:
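XTT readout of cell number in transfected HepG2 cells, 24 h post-dosing; DMSO serves as negative control and baseline, with activity taken as loss of viability signal.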
On to `COCC1CCC(CO)CC1` (stereo unspecified), for which the result was inactive.

For the compound `CC1CCC(CO)CC1` (stereo unspecified), the compound was called inactive.

Consider `C/C=C/C(=O)C1=C(C)CCCC1(C)C`, for which the outcome was inactive.

With `COc1ccc(C#N)cc1`, the call was inactive.

Turning to `CCCCCc1ccc(O)cc1`, the compound was called inactive.

For `COc1cc([N+](=O)[O-])ccc1N`, the call was inactive.

With `Nc1ccn([C@@H]2O[C@H](CO)[C@@H](O)C2O)c(=O)n1` (stereo partly specified), the call was inactive.

Regarding `COC1=CC(=O)C[C@@H](C)[C@]12Oc1c(Cl)c(OC)cc(OC)c1C2=O`, the compound was called inactive.

For the compound `CCOC=C(C(=O)OCC)C(=O)OCC`, the call was inactive.

Regarding `C=Cc1ccc(O)c(OC)c1`, the compound was called inactive.

As usually defined, the AC50 is the midpoint of the concentration-response curve, whichever way the signal moves. As for `C=CC(=O)OCC(CO)(COCC(COC(=O)C=C)(COC(=O)C=C)COC(=O)C=C)COC(=O)C=C`, the AC50 was 29.3 µM (active).

On to `Oc1c(Cl)ccc(Cl)c1Cl`, for which the compound was classed as inactive.

As to `O=C1c2ccc(O)c(O)c2C(=O)c2c(O)ccc(O)c21`, the call was inactive.

Take `OCCN1CN(CCO)CN(CCO)C1`: the compound was called inactive.

For `C=CC(=C)CC/C=C(\C)CCC=C(C)C`, the result was inactive.

Turning to `CCOC(OCC)C(=O)c1ccccc1`, the outcome was inactive.

Regarding `CC(C)CCOCCC(C)C`, the outcome was inactive.

In the case of `c1cc[nH]c1`, the compound was called inactive.

Take `CCOC=O`: the compound was called inactive.

`Cc1ccccc1OCC(=O)O`: the result was inactive.

In the case of `Clc1ccc2c(Cl)ccnc2c1`, the compound was called inactive.

Take `O=C1Cc2ccccc2N1c1c(Cl)cccc1Cl`: the outcome was inactive.

Turning to `CCCCCCCCCCCC(=O)O`, the result was inactive.

For `CCCCCCCCCCCC`, the AC50 is 89.9 µM (active).

Turning to `Cc1cccc2c1ccc1ccccc12`, the result was inactive.

As to `CCCCCCCCCCCC[N+](C)(C)Cc1ccccc1`, the AC50 is 24.2 µM (active) and 31.9 µM (active).

Consider `CC(C)c1c(C(=O)Nc2ccccc2)c(-c2ccccc2)c(-c2ccc(F)cc2)n1CC[C@@H](O)C[C@@H](O)CC(=O)O`, for which the compound was classed as inactive.

On to `Oc1cc2ccccc2cc1O`, for which the call was inactive.

For the compound `CCCCCCCC(OC)OC`, the compound was called inactive.

Turning to `CC1CNCC(C)O1` (stereo unspecified), the compound was called inactive.

For the compound `CCCCCCCCC(C)=O`, the outcome was inactive.

For the compound `CCN(CCC#N)c1ccccc1`, the outcome was inactive.

On to `O=C(O)CN(CCCN(CC(=O)O)CC(=O)O)CC(=O)O`, for which the compound was classed as inactive.

As for `CCc1cccc(CC)c1N(COC)C(=O)CS(=O)(=O)O`, the result was inactive.

Consider `Cc1ccc(N=Nc2c(O)ccc3ccccc23)c(C)c1`, for which the call was inactive.

Tested on in the next assay: not listed separately
Briefly: TOX21_p53_BLA_p2_viability: Viability Assessment in the Tox21 HCT-116 p53 Agonism Beta-lactamase Assay, Phase 2 (AID 2283591).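 Also: actives lower the ATP signal meaning cytotoxicity.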 An outline of the steps:
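HCT116 p53-bla cells, 4000/well, dosed after 5 h plating (217-fold dilution of DMSO stocks) and incubated 16 h at 37C. Viability taken as cellular ATP by CellTiter-Glo luminescence after 30 min RT; signal loss marks cytotoxicity.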
For the compound `COc1cc([N+](=O)[O-])ccc1N`, the outcome was inactive.

For the compound `C=CC(=O)OCC(CO)(COCC(COC(=O)C=C)(COC(=O)C=C)COC(=O)C=C)COC(=O)C=C`, the AC50 was 4.15 µM (active).

As for `Oc1c(Cl)ccc(Cl)c1Cl`, the call was inactive.

Another assay concerns the target Cellular tumor antigen p53 (Homo sapiens) (UniProt P04637). Kind of assay: TOX21_p53_BLA_p2_ratio: Tox21 HCT-116 p53 Agonism Beta-lactamase Assay, Ratio, Phase 2 (AID 2283592). The method in brief:
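Readout: blue/green (460/530 nm) FRET emission ratio after 2 h CCF4-AM loading at room temperature, excitation 405 nm. HCT116 p53 bla cells, 16 h compound exposure at 37C, 5% CO2; agonist direction fitted against DMSO baseline.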
Regarding `COc1cc([N+](=O)[O-])ccc1N`, the outcome was inactive.

Turning to `C=CC(=O)OCC(CO)(COCC(COC(=O)C=C)(COC(=O)C=C)COC(=O)C=C)COC(=O)C=C`, the AC50 is 78.7 µM (active).

For the compound `Oc1c(Cl)ccc(Cl)c1Cl`, the result was inactive.
